# This is part of a sample that, as a whole, favours compounds with a hit. Of some 83,000 tested, about 20% had one in any assay.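 Step 1: grow cells in 96-well plates. Step 2: add test compound at a single concentration. Step 3: incubate 48 h. Step 4: record percent growth.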 A number with no mark means an inactive call. Calls of active or inactive are those of the source.
# Tested on: A498 renal
# Assay: NCI-60 one-dose screen, 48 h (100 = growth as untreated, 0 = no growth, -100 = all killed)
# Conditions: 10 µM unless noted
# Procedure: Growth inhibition of the A498 human tumor cell line is measured as a screen for anti-cancer activity. Cells are grown in 96 well plates and exposed to the test compound for 48 hours. Compounds are tested at a single concentration, which is 10^-5 M for most compounds. The reported endpoint is percent growth (GI% or GIPRCNT), where numbers from 0 - 100% represent growth inhibition, and numbers from -100% - 0 represent cell death. For example, a value of 40 represents 60% growth inhibition. A value of 0 means no net growth occurred over the course of the experiment. A value of -40 indicates 40% of cells at the beginning of the experiment died by the end of the experiment. A value of -100 means all cells are dead at the end of the experiment.
# NCI-60 Human Tumor Cell Lines Screen was performed using the standard one-dose NCI protocol, which is described in more detail at https://dtp.cancer.gov/discovery_development/nci-60/default.htm.
# Compounds with GIPRCNT values below 10 were considered active. Activity score was based on GIPRCNT using the following formula: […]
# Score is 0 for GIPRCNT values of 100 or above, 50 for GIPRCNT values of 0, and 100 for GIPRCNT values of -100.
row,Compound,growth
1,O=S(=O)(Nc1cc(Cl)c(F)c(Cl)c1)c1ccc(-c2cnc(C3CC3)o2)cc1,15.5%
2,CCCC(=O)NC(c1cccnc1)c1cc(C(C)=O)c2cccnc2c1O (stereo not given),56.6%
3,CC1(C)CC[C@]2(C(=O)N3CCCNCC3)CC[C@]3(C)C(=CC[C@@H]4[C@@]5(C)CCC(=O)C(C)(C)[C@@H]5CC[C@]43C)[C@H]2C1,109%
4,C#C[C@]1(O)CC[C@H]2[C@@H]3CC=C4c5sc(Nc6nc(C)cc(OC)n6)nc5CC[C@]4(C)[C@H]3CC[C@@]21C,18.7%
5,COC(=O)c1nc(-c2ccc(C)cc2)oc1S(=O)(=O)N1CCN(c2oc(-c3ccccc3)nc2C#N)CC1,85.8%
6,O=c1[nH]c2cc(Cl)ccc2n1C1CCN(c2ccc3nnc(Cl)n3n2)CC1,61.5%
7,COc1ccc(NS(=O)(=O)c2ccc(-c3cnc(C4CC4)o3)cc2)cc1Cl,13.1%
8,CC(=O)NC(C)(C)C(=O)N1CCC[C@H]1C(=O)NC(C)(C)C(=O)N[C@@H](C)C(=O)NC(C)(C)C(=O)NC(C)(C)C(=O)N[C@@H](CCC(N)=O)C(=O)NC(C)(C)C(=O)N[C@H](C(=O)NC(C)(C)C(=O)NCC(=O)N[C@@H](CC(C)C)C(=O)NC(C)(C)C(=O)N1CCC[C@H]1C(=O)N[C@H](C(=O)NC(C)(C)C(=O)NC(C)(C)C(=O)N[C@@H](CCC(N)=O)C(=O)N[C@@H](CCC(N)=O)C(=O)N[C@H](CO)Cc1ccccc1)C(C)C)C(C)C,25% [4.25 µM]
9,Cn1cc(-c2nn3cc(-c4ccncc4)nc3s2)c2cc(Cl)ccc21,89.7%
10,COc1ccc(NC2=C(Cl)C(=O)C(C)=C(C)C2=O)cc1,83.3%
11,COc1cc2cc(Oc3ccc(NC(=O)Nc4cc(C(F)(F)F)cc(C(F)(F)F)c4)cc3)c(C)nc2cc1OCCN(C)C,113%
12,O=C1CC2(CCOCC2)Oc2ncccc21,99.6%
13,CC1=C2C(=C[C@@](C)(COS(N)(=O)=O)[C@@H]2O)C(=O)[C@](C)(O)C12CC2,55.7%
14,CC(C)SC1=NC(=C(C(=N1)NC2=ClC=CC=C2)C#N)C3=CC=CC=C3,71.6%
15,COC(=O)[C@@]1(C)CC[C@]2(C)CC[C@]3(C)C(=CC(=O)[C@@H]4[C@@]5(C)Cc6c(n(CC#CCN7CCN(C)CC7)c7ccccc67)C(C)(C)[C@@H]5CC[C@]43C)[C@@H]2C1,112%
16,O=C(/C=C1\C=CN(CCCCO)c2ccccc21)n1ccc2ccccc21,117%
17,Cc1ccc(NC(=O)c2ccc(CN3CCN(C)CC3)c(I)c2)cc1Oc1ccc(-c2[nH]nc3ncnc(N)c23)cc1,103%
18,O=C1[C@H]2Cc3c([nH]c4ccccc34)[C@@H](c3ccc(Cl)cc3)N2C(=O)CN1C1CCN(Cc2c(Cl)cccc2Cl)CC1,111%
19,O=S(=O)(Nc1ccc(I)c(Cl)c1)c1ccc(-c2cnc(C3CC3)o2)cc1,2.08% (active)
20,C=C1C(=O)O[C@@H]2C[C@@H](C)CCC(=O)[C@](C)(OC(C)=O)C[C@H](OC(=O)/C(C)=C\C)[C@@H]12,119%

row,Compound,growth
1,Cn1cc2c(c1)-c1c(sc3nc(-c4ccc(NC(=O)Nc5cc(C(C)(C)C)on5)cc4)cn13)CC2,32.1%
2,O=C1/C(=C/c2ccccc2[N+](=O)[O-])Oc2ccc(O)cc21,87.3%
3,Cn1c(SC(C(=O)Nc2ccc(F)cc2)c2ccccc2)nc2ccccc2c1=O (stereo not given),98.8%
4,Cc1ccc(NC(=O)c2cc(/C=C/C(=O)NO)cc(C(F)(F)F)c2)cc1Nc1nccc(-c2cccnc2)n1,-46.9% (active)
5,CCn1c2ccc(/C=N/NS(=O)(=O)CCN(C)C)cc2c2cc(/C=N/NS(=O)(=O)CCN(C)C)ccc21,69.8%
6,Cc1cc(C(=O)Nc2ccc(SC#N)cc2)c(C)o1,94.4%
7,CC(C)c1nn(-c2ccccc2)c(N2CCCCC2)c1/C=N/NC(N)=S,66.2%
8,COc1cc(/C=N/Nc2ccnc3cc(Cl)ccc23)cc(OC)c1O,99.5%
9,CS(=O)(=O)c1ccc2c(c1)c1c(n2S(=O)(=O)c2ccc(Cl)cc2)CCCC1,-11.2% (active)
10,COc1ccc(-c2nnc(/N=C3/C(=O)Nc4ccc(Br)cc43)o2)cc1,91.9%
11,O=C(CN1C(=O)CSC1=O)Nc1ccc(C(=O)/C=C/c2cc3ccccc3nc2Cl)cc1,94.3%
12,Cc1cc(O)c2c(c1)C(=O)C(c1c(C)cc3c(c1O)C(=O)C=CC3=O)=CC2=O,122%
13,C=C(C)C(=O)O[C@H]1C[C@@]2(C)OC(=CC2=O)/C(CO)=C\[C@H]2OC(=O)C(=C)[C@H]12,-3.55% (active)
14,O=C1NC(=O)c2c1c1c3ccccc3ccc1c1[nH]c3ccccc3c21,-36.3% (active)
15,CCN1C(=O)N(CC)C2SC(N/N=C/c3ccccc3F)=NC21 (stereo not given),-22.1% (active)
16,C#CCOc1ccccc1C(Nc1ccccc1)c1nnnn1C1CCCCC1 (stereo not given),104%
17,COc1ccc([C@@H]2[C@@H](O)C(=O)N2c2cc(OC)c(OC)c(OC)c2)cc1Cl,-16.9% (active)
18,Clc1ccc(-c2nc3ccc(/C(=N\N=C\c4ccccc4)c4ccccc4)cc3[nH]2)cc1,65.7%
19,O=C(Nc1cc(F)cc2cccnc12)c1cnc(N2CCOCC2)cn1,86.6%
20,COc1cc(C2=NN(C(C)=O)C(c3ccc(N4CCOCC4)cc3)C2)cc(OC)c1OC (stereo not given),78.7%

# Reference: PubChem BioAssay (NCI)
